Results published in the supplement of paper PMC6555819.

Each sequence was assayed on RARa:RXR (NR concentration 270 nM, RXRa partner concentration 90 nM) (assay: PBM binding z-score (relative to random genomic background probes); higher = stronger binding; sequences stand for … in GC…GCGATTGACAGCGTAGAATGAAGG).
Procedure, shortened: (§1)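 Each nuclear receptor dimer, without ligand, was incubated for 1 h on custom Agilent 4×180K protein-binding microarrays. Binding was detected with antibodies against each partner (one per run), and scanned fluorescence was regression-normalized. The binding z-scores are referenced to random human genomic background probes.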

Sequence | PBM binding z-score
CAAACTAGCTCAAAGGTCAAAGTCGAGCCAACCA | 6.39
GGAACGAGGGCAAGTCGATAGCAGAGTTTGATGG | -0.0113
CAGCGTAGGTCAGGGCCAGTATAGGAGGAACGTT | 1.04
TATTGTAGATCAACAGGAGGTTAAGAAAGATCGA | 0.904
CAGCCTAGGTCAGGGCCAATATAGGAGGAACGTT | 0.941
CTCGAAAAGTCGTGCTCAGGTGAGTATACCAAAC | 0.523
GCGATTGGGGCAAAGCAGGTTACCATAAGGTTGG | 1.13
TCGTGTAGATCAACAGGAGGTTAAGAAAGATCGA | 1.06
CCTATTAGTTTACCATAAGGGCAACCGAAGCTCG | 0.819
GCTAGTCGGTCAGTAAAAGGTCACACACCGGTCG | 6.26
TCTATTAGTTGAACGGCAACCGACGAGTCCGTTT | 0.372
ATCTCTAAGTAACAAGTTCAGTGAAAGAGAGGAC | 1.18
GCTAGTTGGTCAGTAAAAGGTCCCACACCGGTCG | 0.0824
TCATATAGGTAAACGGTGAAAGTCGGTGTGGTAA | 0.111
ACTAGTTGGTCAGCTGAGGTCACATACAATTCGG | 4.17
CGTCCAAGGTCATAGGAGGTCAGTGAGGACAGAT | 6.37
TCATATAGGTAAATGCTAGGTGAAAGTGCGATCT | 1.12
TCCAGTAGGTTAGGGGCATTCAGAATGGCGTCGA | 0.878
CTCGAAAGGTCGTGCTCAGGTGAGTAGACCAAAC | 4.48
CCTAGTAGGTCAGGAGGTCACACACCGGATATGA | 6.63

Sequence | PBM binding z-score
CAAACTAGGTCACGAAAGTTCAAAGTCGAATGAC | 6.02
TCTTGTAGATCAAGGGTTAAGAAAGCCGAAGCCT | 1.06
TTACCAAGATGAGCTGAGGTCGTTGATCCAACTC | 1.35
CCTTACGGGTCAAGGTTATAGCGCGGGTGGTACG | 3.94
TAGTCTAGGTCATGGGCCAGTATACCACGCGAAC | 2.78
ATCTCTAGGTAAAAGTTCAGTCAATCCCGAGGAT | 1.68
AGTCAAAGTTCACTAGGGAACGTAAGATTCAGCT | 2.71
CGTCCAAGGTCATAGAAGGTCAGTGAAGACAGAT | 5.72
CCAGACAGGTGACAGGTAACTCAGTCTGGTACGC | 0.0624
CTCGAAAGGTCGTGCTCACGTGAGTATACCAAAC | 3.31
TTACCAAGGTGAGCAGAGGTCGTTGATCCAACTC | 2.23
ATGTCTAGGTAAAGTTCAGTGAAAGATCGATAGA | 1.13
CCGACTGGGGCACAAAGGTTACCATACCATCCGG | 2.57
TATACAGGGTCAAAGGCCAGCGTACGAATGTCGA | 6.38
CCTACTGGGCAATTCAGAGGTCATTGATCATATG | 4.45
ACTATTAGTTGACTTGGGGCAACCGATACGACGC | 0.245
CCGACTTGGGCAGAAAGGTTACCATACCATCCGG | 1.16
GCTAGCACGCCATTTGGGTCACTCAATGACGGGC | 0.592
TCGAGTAGGTTAGGGGCATTCAAAATGGCGTCGA | 0.797
CCTCGGAGGACAGAAGGTCAGAGCCGTCCGCTTT | 2.37

These sequences were tested on RARa homodimer (NR concentration 270 nM) in the same assay as above.
Procedure, shortened: as §1

Sequence | PBM binding z-score
CAAACTAGCTCAAAGGTCAAAGTCGAGCCAACCA | 2.49
GGAACGAGGGCAAGTCGATAGCAGAGTTTGATGG | -0.744
CAGCGTAGGTCAGGGCCAGTATAGGAGGAACGTT | 0.00652
TATTGTAGATCAACAGGAGGTTAAGAAAGATCGA | 0.431
CAGCCTAGGTCAGGGCCAATATAGGAGGAACGTT | 0.127
CTCGAAAAGTCGTGCTCAGGTGAGTATACCAAAC | -0.119
GCGATTGGGGCAAAGCAGGTTACCATAAGGTTGG | 0.0153
TCGTGTAGATCAACAGGAGGTTAAGAAAGATCGA | -0.074
CCTATTAGTTTACCATAAGGGCAACCGAAGCTCG | 1.51
GCTAGTCGGTCAGTAAAAGGTCACACACCGGTCG | 2.14
TCTATTAGTTGAACGGCAACCGACGAGTCCGTTT | 0.868
ATCTCTAAGTAACAAGTTCAGTGAAAGAGAGGAC | 1.73
GCTAGTTGGTCAGTAAAAGGTCCCACACCGGTCG | 0.292
TCATATAGGTAAACGGTGAAAGTCGGTGTGGTAA | 0.67
ACTAGTTGGTCAGCTGAGGTCACATACAATTCGG | 0.305
CGTCCAAGGTCATAGGAGGTCAGTGAGGACAGAT | 3.47
TCATATAGGTAAATGCTAGGTGAAAGTGCGATCT | 1.15
TCCAGTAGGTTAGGGGCATTCAGAATGGCGTCGA | -0.317
CTCGAAAGGTCGTGCTCAGGTGAGTAGACCAAAC | -0.171
CCTAGTAGGTCAGGAGGTCACACACCGGATATGA | 3.21

Sequence | PBM binding z-score
CAAACTAGGTCACGAAAGTTCAAAGTCGAATGAC | 2.95
TCTTGTAGATCAAGGGTTAAGAAAGCCGAAGCCT | -0.354
TTACCAAGATGAGCTGAGGTCGTTGATCCAACTC | -0.33
CCTTACGGGTCAAGGTTATAGCGCGGGTGGTACG | 0.367
TAGTCTAGGTCATGGGCCAGTATACCACGCGAAC | 0.751
ATCTCTAGGTAAAAGTTCAGTCAATCCCGAGGAT | 1.1
AGTCAAAGTTCACTAGGGAACGTAAGATTCAGCT | 0.63
CGTCCAAGGTCATAGAAGGTCAGTGAAGACAGAT | 1.77
CCAGACAGGTGACAGGTAACTCAGTCTGGTACGC | 0.656
CTCGAAAGGTCGTGCTCACGTGAGTATACCAAAC | -0.039
TTACCAAGGTGAGCAGAGGTCGTTGATCCAACTC | -0.99
ATGTCTAGGTAAAGTTCAGTGAAAGATCGATAGA | 1.09
CCGACTGGGGCACAAAGGTTACCATACCATCCGG | 0.061
TATACAGGGTCAAAGGCCAGCGTACGAATGTCGA | 1.26
CCTACTGGGCAATTCAGAGGTCATTGATCATATG | 0.887
ACTATTAGTTGACTTGGGGCAACCGATACGACGC | 0.466
CCGACTTGGGCAGAAAGGTTACCATACCATCCGG | -0.0756
GCTAGCACGCCATTTGGGTCACTCAATGACGGGC | -0.962
TCGAGTAGGTTAGGGGCATTCAAAATGGCGTCGA | 0.0472
CCTCGGAGGACAGAAGGTCAGAGCCGTCCGCTTT | 0.4
